Our source for the inhibition values is ChEMBL document CHEMBL1961873, “Compounds: GSK PKIS; Assays: Nanosyn kinase panel” (2012).

SMILES strings stand for the structures.

The target of assay [1] is T1, Inhibitor of nuclear factor kappa-B kinase subunit epsilon (Homo sapiens) (UniProt Q14164).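 Further: reported values are averaged percent inhibition figures against human IKKε.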
T1 sequence (whole entry): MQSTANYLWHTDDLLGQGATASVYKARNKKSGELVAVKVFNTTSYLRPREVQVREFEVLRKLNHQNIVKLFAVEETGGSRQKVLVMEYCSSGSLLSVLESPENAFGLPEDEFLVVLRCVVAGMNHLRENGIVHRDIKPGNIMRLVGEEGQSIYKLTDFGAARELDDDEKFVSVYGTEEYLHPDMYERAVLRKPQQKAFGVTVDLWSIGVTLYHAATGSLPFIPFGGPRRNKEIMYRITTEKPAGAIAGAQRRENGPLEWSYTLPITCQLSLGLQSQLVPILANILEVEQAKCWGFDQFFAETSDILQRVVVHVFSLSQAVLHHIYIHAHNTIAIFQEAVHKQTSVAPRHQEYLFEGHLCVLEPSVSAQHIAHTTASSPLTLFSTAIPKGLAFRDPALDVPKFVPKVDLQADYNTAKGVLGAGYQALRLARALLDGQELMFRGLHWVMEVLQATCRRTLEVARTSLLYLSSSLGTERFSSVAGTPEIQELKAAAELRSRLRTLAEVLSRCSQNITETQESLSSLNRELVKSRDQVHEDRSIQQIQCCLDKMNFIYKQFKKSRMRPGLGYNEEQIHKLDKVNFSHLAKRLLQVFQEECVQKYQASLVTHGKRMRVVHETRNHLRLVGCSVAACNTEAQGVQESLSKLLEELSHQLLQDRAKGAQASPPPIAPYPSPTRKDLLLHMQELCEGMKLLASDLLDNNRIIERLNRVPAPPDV
To be noted: at 1 µM.

The target in assay [2] is T2, Serine/threonine-protein kinase Nek1 (Homo sapiens) (UniProt Q96PY6).
T2 sequence (whole entry): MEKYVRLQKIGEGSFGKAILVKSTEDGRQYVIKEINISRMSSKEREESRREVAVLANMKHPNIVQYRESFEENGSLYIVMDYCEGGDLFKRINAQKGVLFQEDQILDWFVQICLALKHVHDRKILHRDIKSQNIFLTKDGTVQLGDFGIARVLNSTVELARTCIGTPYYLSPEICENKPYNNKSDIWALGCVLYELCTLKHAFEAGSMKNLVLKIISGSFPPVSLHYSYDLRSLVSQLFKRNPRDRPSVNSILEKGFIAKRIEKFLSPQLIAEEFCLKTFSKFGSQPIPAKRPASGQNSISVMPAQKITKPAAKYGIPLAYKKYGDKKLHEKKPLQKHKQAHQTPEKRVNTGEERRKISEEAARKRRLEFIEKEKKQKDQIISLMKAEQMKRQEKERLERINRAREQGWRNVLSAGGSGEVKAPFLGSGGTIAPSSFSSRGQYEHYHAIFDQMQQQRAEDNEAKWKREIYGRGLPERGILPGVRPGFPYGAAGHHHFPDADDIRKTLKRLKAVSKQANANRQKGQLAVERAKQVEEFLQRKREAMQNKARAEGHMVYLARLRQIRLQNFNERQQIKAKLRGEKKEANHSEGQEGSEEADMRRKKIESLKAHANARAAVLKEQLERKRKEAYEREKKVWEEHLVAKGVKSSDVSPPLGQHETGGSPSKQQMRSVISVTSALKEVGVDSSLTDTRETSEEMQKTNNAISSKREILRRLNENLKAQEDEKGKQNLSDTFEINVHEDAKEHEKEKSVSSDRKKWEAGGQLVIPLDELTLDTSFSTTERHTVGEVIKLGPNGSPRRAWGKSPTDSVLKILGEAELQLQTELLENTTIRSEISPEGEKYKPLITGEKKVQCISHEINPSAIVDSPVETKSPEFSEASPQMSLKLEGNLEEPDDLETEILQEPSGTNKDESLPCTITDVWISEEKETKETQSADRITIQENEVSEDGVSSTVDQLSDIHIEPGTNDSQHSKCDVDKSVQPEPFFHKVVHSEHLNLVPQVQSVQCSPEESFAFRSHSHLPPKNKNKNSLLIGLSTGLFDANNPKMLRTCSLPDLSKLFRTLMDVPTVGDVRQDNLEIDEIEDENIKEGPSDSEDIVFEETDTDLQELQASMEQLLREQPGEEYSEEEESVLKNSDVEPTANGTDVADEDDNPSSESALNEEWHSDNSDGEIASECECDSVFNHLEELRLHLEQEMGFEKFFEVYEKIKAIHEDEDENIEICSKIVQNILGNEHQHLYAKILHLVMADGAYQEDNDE
To be noted: at 0.1 µM.

Assay [3] deals with T2, Serine/threonine-protein kinase Nek1 (Homo sapiens). Conditions: at 1 µM.
The target in assay [4] is T3, Serine/threonine-protein kinase Nek2 (Homo sapiens) (UniProt P51955).
T3 sequence (whole entry): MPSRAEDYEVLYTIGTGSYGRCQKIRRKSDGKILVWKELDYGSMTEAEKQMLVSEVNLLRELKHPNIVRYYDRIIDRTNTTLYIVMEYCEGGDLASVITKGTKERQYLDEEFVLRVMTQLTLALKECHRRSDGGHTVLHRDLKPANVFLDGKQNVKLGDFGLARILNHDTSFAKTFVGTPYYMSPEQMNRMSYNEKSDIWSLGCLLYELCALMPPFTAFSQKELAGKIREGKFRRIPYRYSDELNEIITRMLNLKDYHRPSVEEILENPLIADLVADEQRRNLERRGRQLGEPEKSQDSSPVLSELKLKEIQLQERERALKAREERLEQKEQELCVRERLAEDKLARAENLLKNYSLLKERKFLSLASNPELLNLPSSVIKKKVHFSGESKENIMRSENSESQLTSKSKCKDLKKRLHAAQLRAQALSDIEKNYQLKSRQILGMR
To be noted: at 0.1 µM.

Assay [5] has as its target T3, Serine/threonine-protein kinase Nek2 (Homo sapiens). Conditions: at 1 µM.
In assay [6] the target is Serine/threonine-protein kinase Nek6 (Homo sapiens) (UniProt Q9HC98). To be noted: at 0.1 µM.
Serine/threonine-protein kinase Nek6 (Homo sapiens), sequence (Q9HC98 whole entry): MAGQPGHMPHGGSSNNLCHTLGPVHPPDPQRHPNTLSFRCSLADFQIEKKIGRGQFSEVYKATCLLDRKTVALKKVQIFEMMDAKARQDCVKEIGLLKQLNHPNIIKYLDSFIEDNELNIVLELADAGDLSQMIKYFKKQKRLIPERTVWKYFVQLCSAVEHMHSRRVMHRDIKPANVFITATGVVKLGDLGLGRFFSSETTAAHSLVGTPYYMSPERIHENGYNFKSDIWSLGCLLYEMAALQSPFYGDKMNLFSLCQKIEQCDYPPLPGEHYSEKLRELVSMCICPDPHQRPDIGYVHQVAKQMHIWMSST
Assay [7] shares this target. Conditions: at 1 µM.
For assay [8], the target named is Serine/threonine-protein kinase Nek7 (Homo sapiens) (UniProt Q8TDX7). Conditions: at 0.1 µM.
Serine/threonine-protein kinase Nek7 (Homo sapiens), sequence (Q8TDX7 whole entry, looked up): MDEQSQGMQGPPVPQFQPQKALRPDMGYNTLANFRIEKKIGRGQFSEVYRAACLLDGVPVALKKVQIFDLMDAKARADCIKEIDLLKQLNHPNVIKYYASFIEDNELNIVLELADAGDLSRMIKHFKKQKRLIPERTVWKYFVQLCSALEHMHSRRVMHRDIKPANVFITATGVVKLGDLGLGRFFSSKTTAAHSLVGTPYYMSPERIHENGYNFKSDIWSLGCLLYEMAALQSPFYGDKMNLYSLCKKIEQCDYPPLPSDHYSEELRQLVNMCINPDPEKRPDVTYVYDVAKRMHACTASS
Assay [9] shares this target. Conditions: at 1 µM.
The target in assay [10] is T4, Serine/threonine-protein kinase Nek9 (Homo sapiens) (UniProt Q8TD19).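 Further: reported value is the mean percent inhibition of NEK9.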
T4 sequence (whole entry): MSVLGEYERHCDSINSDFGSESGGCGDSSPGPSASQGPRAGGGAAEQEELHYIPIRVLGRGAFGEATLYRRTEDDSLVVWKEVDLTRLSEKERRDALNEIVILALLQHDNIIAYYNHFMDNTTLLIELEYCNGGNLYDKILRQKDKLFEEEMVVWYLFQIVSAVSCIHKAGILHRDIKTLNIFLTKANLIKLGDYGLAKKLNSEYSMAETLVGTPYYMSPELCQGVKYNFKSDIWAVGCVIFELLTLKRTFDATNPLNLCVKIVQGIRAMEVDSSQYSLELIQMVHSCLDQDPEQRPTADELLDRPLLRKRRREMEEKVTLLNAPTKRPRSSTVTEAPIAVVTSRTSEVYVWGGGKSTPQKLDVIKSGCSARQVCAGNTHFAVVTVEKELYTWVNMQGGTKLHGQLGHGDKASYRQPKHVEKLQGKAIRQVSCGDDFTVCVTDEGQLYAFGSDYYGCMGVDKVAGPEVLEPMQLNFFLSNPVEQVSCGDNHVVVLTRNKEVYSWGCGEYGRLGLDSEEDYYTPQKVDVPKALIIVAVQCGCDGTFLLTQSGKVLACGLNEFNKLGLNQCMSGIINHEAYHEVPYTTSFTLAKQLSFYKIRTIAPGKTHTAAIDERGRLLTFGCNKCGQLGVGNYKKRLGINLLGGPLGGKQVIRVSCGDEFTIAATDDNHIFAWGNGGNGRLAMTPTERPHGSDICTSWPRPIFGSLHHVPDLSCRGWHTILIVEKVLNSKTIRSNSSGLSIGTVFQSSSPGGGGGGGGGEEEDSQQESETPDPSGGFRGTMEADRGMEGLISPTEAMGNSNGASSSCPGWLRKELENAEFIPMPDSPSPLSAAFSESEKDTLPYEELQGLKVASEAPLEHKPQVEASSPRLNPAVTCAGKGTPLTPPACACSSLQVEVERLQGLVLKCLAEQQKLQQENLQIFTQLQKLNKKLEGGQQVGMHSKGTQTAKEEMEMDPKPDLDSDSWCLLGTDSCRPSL
To be noted: at 0.1 µM.

As a reminder, the inhibition is the drop in the measured response relative to a control, in per cent. For the molecule `CN1CCC(C(=O)Nc2n[nH]c3nnc(-c4ccccc4)cc23)CC1`, the inhibition in [1] was 6.54%; in assay [2], 2.01%; in assay [3], 4.86%; in assay [4], 5.31%; in assay [5], 4.22%; in [6], 2.59%. Moreover, the inhibition in assay [7] amounted to 0.5%; in assay [8] it was 5.74%; in assay [9], 4.97%; in assay [10] it was 12.7%.
With `CS(=O)(=O)CCN(CC#N)Cc1ccc(-c2ccc3ncnc(Nc4ccc(OCc5cccc(F)c5)c(Cl)c4)c3c2)o1`, the inhibition in assay [1] is 1.93%; in [2] it was 0.91%; in [3] it was 1.78%; in assay [4], 3.59%; in assay [5] it was 2.16%; in [6], 2.16%. For the same molecule, the inhibition in assay [7] is -0.23%; in assay [8], 2.49%; in assay [9] it was 7.27%; in assay [10], 2.5%.
For the molecule `NC(=O)c1ccc(-c2nc(-c3ccccn3)c(-c3ccc4c(c3)OCO4)[nH]2)cc1`, the inhibition was determined as 4.06% in assay [1]; 1.34% in [2]; 3.26% in assay [3]; 2.44% in [4]; 2.69% in assay [5]; 2.04% in assay [6]. The inhibition in [7] came to 4.68%; in assay [8], 2.26%; in assay [9], 1.68%; in assay [10] it was 6.53%.
As for `O=C1NC(=O)C(c2cccc(Cl)c2)=C1Nc1ccc(O)c(Cl)c1`, the inhibition in [1] is 0.33%; in assay [2] it was 0.25%; in assay [3], 0.17%; in assay [4] it was 1.39%; in [5], 1.51%; in assay [6], -0.33%. The inhibition was -3.08% in [7], 1.78% in assay [8], 1.51% in assay [9] and 1.58% in assay [10].
With `CCn1c(-c2nonc2N)nc2c(N3CCCC3)nccc21`, the inhibition in assay [1] was -2.89%; in assay [2], -0.04%; in assay [3] it was 0.27%; in assay [4], -0.88%; in assay [5], -0.91%; in assay [6], 0.88%. Further, the inhibition in assay [7] is -1.63%; in assay [8] it was 2.1%; in assay [9], -1.35%; in assay [10] it was 2.28%.
As for `O=C(Nc1n[nH]c2nc(-c3ccco3)c(Br)cc12)C1CC1`, the inhibition in assay [1] was 3.64%; in assay [2], 2.9%; in assay [3], 1.85%; in assay [4], 4.03%; in assay [5] it was 3.85%; in assay [6] it was 3.21%. For the same molecule, the inhibition in assay [7] amounted to 0.56%; in assay [8], 4.18%; in assay [9], 3.03%; in assay [10], 1.02%.
For `Cc1cccc(-c2n[nH]cc2-c2ccc3ncccc3n2)n1`, the inhibition amounted to 2.37% in [1]; 2.07% in [2]; 2.35% in assay [3]; 1.59% in assay [4]; 1.08% in assay [5]; 1.75% in assay [6]. Further, the inhibition was 3.64% in [7], 2.98% in assay [8], 1.74% in assay [9] and 1.6% in [10].
For `Fc1cccc(COc2ccc(Nc3ncnc4sc(-c5cccs5)cc34)cc2Cl)c1`, the inhibition in assay [1] was 3.74%; in assay [2] it was 2.04%; in assay [3] it was 2.57%; in assay [4], 2.88%; in [5], 1.85%; in assay [6], -0.49%. Further, the inhibition was 1.79% in [7], -0.09% in assay [8], 5.03% in assay [9] and 1.95% in assay [10].
